Assay [1] can be described thus: qHTS assay to identify small molecule agonists of the hypoxia (HIF-1) signaling pathway - cell viability counter screen (AID 1224844; calls by dose curve; further: nearly all actives have a fitted effect of over 50% in size). In outline: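 HRE-bla ME-180 cells, 2,000/well in 0.5% dialyzed FBS medium, treated 17 h at 37C with compounds. Viability read in the same wells as the bla reporter, by CellTiter-Glo luminescence after 30 min at room temperature.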

A short description of assay [2]: qHTS assay to identify small molecule agonists of H2AX (AID 1224845; active means well fitted activation curve with a large enough effect in the signal ratio in the repeat runs, not every such curve was filed as active; the % refers to the signal ratio). In outline:
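Wild-type CHO-K1 cells, plated overnight, exposed 3hr at 37C to 15 concentrations (0.76% DMSO final). Lysed, then HTRF anti-pH2AX (S139) cryptate and anti-H2AX-d2 antibodies, 24 hr room temperature; 665/620 nm emission read.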
(In qHTS, concentration-response curves come from the screen itself.)

Assay [3] is described as follows: qHTS assay to identify small molecule agonists of the hypoxia (HIF-1) signaling pathway (AID 1224846; active means well fitted activation curve with a large enough effect in the signal ratio in the repeat runs, not every such curve was filed as active; the % refers to the signal ratio). In outline: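 HRE-bla ME-180 beta-lactamase reporter cells in medium with 0.5% dialyzed FBS, pre-incubated 5 h then exposed to compounds 17 h at 37C, 5% CO2; reporter induction read with CCF4-AM FRET substrate.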
Assay [4] in a line: qHTS assay to identify small molecule agonists of H2AX - cell viability counter screen (AID 1224847; calls by dose curve; further: top concentration of the series differs between compounds; nearly all actives have a fitted effect of over 30% in size). In outline:
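Read-out: CellTiter-Glo luminescence, 30 min RT. Cells: wild-type CHO-K1, 1000/well, 10% FBS, plated overnight at 37C. Treatment: 15 concentrations, 3 hr, 37C, 0.76% DMSO.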

A short description of assay [5]: qHTS RealTime-Glo MT Cell Viability Assay in HepG2 cells - 24 hour (AID 1224867). Further: nearly all actives have a fitted effect of over 50% in size. In outline:
(§1)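 HepG2 cells (600/well) were dispensed with RealTime-Glo reagents, incubated 5 h at 37 °C, then treated with compounds in DMSO for up to 40 h. Nonlytic NanoLuc luminescence reflecting viable cells was read at each stated time point.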

A short description of assay [6]: qHTS RealTime-Glo MT Cell Viability Assay in HEK293 cells - 32 hour (AID 1224868). Further: nearly all actives have a fitted effect of over 50% in size. Further: potency means the concentration at half of the fitted maximal effect. On activity change, negative = cytotoxic: top concentration of the series differs between compounds. In outline: (§2)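 HEK293 cells seeded with NanoLuc/prosubstrate reagent, rested 5 h at 37 C, then dosed and kept at 37 C up to 40 h. Nonlytic real-time luminescence from viable cells read at 0, 8, 16, 24, 32 and 40 h.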
Assay [7] can be described thus: A CellTox Green Cytotoxicity Assay to monitor cytotoxicity in HEK293 cells - 0 hour (AID 1224869). Further: nearly all actives have a fitted effect of over 50% in size. In outline:
(§3)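 HEK293 cells, 600/well, were preincubated 5 hours and then exposed to compounds at 37 C for up to 40 hours. A cell-impermeant cyanine dye staining dead-cell DNA was read by fluorescence at 0, 8, 16, 24, 32 and 40 h time points.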

A short description of assay [8]: qHTS RealTime-Glo MT Cell Viability Assay in HepG2 cells - 40 hour (AID 1224870). Further: nearly all actives have a fitted effect of over 50% in size. In outline:
(§4)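 HepG2 cells (600/well) mixed with RealTime-Glo MT reagent, settled 5 h at 37 C/5% CO2 before compound addition. Nonlytic NanoLuc luminescence from viable-cell prosubstrate reduction read repeatedly during 40 h treatment at 37 C.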

Assay [9] can be described thus: A CellTox Green Cytotoxicity Assay to monitor cytotoxicity in HEK293 cells - 40 hour (AID 1224871). Further: nearly all actives have a fitted effect of over 45% in size. Further: potency means the concentration at half of the fitted maximal effect. In outline: as §3
A short description of assay [10]: qHTS RealTime-Glo MT Cell Viability Assay in HEK293 cells - 16 hour (AID 1224872). Further: nearly all actives have a fitted effect of over 50% in size. Further: potency means the concentration at half of the fitted maximal effect. On activity change, negative = cytotoxicity: top concentration of the series differs between compounds. In outline: as §2
Assay [11] in a line: qHTS RealTime-Glo MT Cell Viability Assay in HepG2 cells - 8 hour (AID 1224873). Further: nearly all actives have a fitted effect of over 55% in size. Further: potency means the concentration at half of the fitted maximal effect. In outline: as §4
Assay [12] in a line: qHTS RealTime-Glo MT Cell Viability Assay in HEK293 cells - 40 hour (AID 1224874). Further: nearly all actives have a fitted effect of over 50% in size. Conditions: RealTime-Glo luminescence; max response: hits give low values. In outline: (§5)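 600 cells/well were plated with the nonlytic NanoLuc/prosubstrate reagent, pre-incubated 5 h, then given 23 nL of compound in DMSO. Incubation at 37 C for 40 h, with luminescence from viable-cell-reduced substrate read repeatedly from 0 h.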

Assay [13] can be described thus: A CellTox Green Cytotoxicity Assay to monitor cytotoxicity in HEK293 cells - 24 hour (AID 1224875). Further: series mostly up to about 77 µM; nearly all actives have a fitted effect of over 45% in size. In outline: as §3
Assay [14] in a line: A CellTox Green Cytotoxicity Assay to monitor cytotoxicity in HepG2 cells - 16 hour (AID 1224876). Further: nearly all actives have a fitted effect of over 45% in size. In outline: (§6)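 HepG2 cells, 600/well, preincubated 5 h with CellTox Green dye, then exposed to Tox21 compounds in DMSO at 37 C for up to 40 h. Dead-cell DNA fluorescence read at the indicated time point.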
The nature of assay [15]: qHTS RealTime-Glo MT Cell Viability Assay in HepG2 cells - 32 hour (AID 1224877). Further: nearly all actives have a fitted effect of over 55% in size. In outline:
as §1

Assay [16] in a line: A CellTox Green Cytotoxicity Assay to monitor cytotoxicity in HepG2 cells - 40 hour (AID 1224879). Further: nearly all actives have a fitted effect of over 40% in size. In outline: as §6
A short description of assay [17]: qHTS RealTime-Glo MT Cell Viability Assay in HEK293 cells - 0 hour (AID 1224880). Further: top concentration of the series differs between compounds; nearly all actives have a fitted effect of over 45% in size. In outline:
as §5

Assay [18] is described as follows: A CellTox Green Cytotoxicity Assay to monitor cytotoxicity in HepG2 cells - 24 hour (AID 1224878). Further: nearly all actives have a fitted effect of over 45% in size. In outline: as §6

A number with no mark means an inactive call. Records with an inconclusive call do not appear. Active and inactive are the calls of the source. Unless noted, the call rests on the fitted dose curve; in most records, active means well fitted curve in the direction sought with a large enough effect in the repeat runs; inconclusive means weak or mixed curves; inactive means no such curve, though single readings can be large; an effect the other way counts as inactive or inconclusive.
On the % scale 0 is the no-effect control and ±100 the full control effect.

Regarding `C=CCBr`, the Potency entry in assay [1], in assay [2], in [3], in [4], in assay [5] and in [6] was “inactive” throughout. Also, the Potency result in assay [7], in [8], in [9], in assay [10], in assay [11] and in [13] was “inactive” each time. The Potency entry in assay [14], in [15], in assay [16] and in assay [17] was “inactive” in each case. The max response in assay [12] was 0.528%.
With `CC(=O)[O-].CC(=O)[O-].CC(=O)[O-].[Sb+3]`, the activity change, negative = cytotoxicity in assay [1] is -10.5% [at 2.72 µM]; in assay [4] it was -1.46% [at 5.43 µM]; in [5], -0.623% [at 2.72 µM]; in assay [10], 1.77% [at 2.72 µM]; in [17] it was -11.8% [at 2.72 µM]. Further, the activation (H2AX phosphorylation) in [2] was 1.32% [at 5.45 µM]. For the same molecule, the activation in [3] is -0.789% [at 2.67 µM]. In addition, the values for the activity change, negative = cytotoxic in [6] and in [15] were 7.03% [at 2.72 µM] and 8.41% [at 2.72 µM], respectively. Besides, the cytotoxicity was -0.412% [at 2.72 µM] in [7] and -19.2% [at 2.72 µM] in [18]. The figures for the cytotoxicity increase in assay [9], in assay [14] and in [16] were 2.55% [at 2.72 µM], -16% [at 2.72 µM] and -22.4% [at 2.72 µM], respectively. Also, the viability change, negative = cytotoxic in assay [11] is -4.57% [at 2.72 µM]. Further, the max response in [12] is 11.6%. For the same molecule, in assay [13], the activity change is 1.85% [at 2.72 µM, hits give high values].
As to `CC[N+]1(CC)CCC(OC(=O)C(O)(c2ccccc2)c2ccccc2)C1` (stereo unspecified), the Potency entry in [1], in assay [2], in [3], in assay [4], in assay [5] and in [6] was “inactive” throughout. In addition, the Potency entry in assay [7], in assay [9], in [10], in assay [11], in assay [13] and in assay [14] was “inactive” in each case. In addition, the Potency result in [15], in assay [18], in [16] and in [17] was “inactive” each time. Moreover, the max response in assay [12] was 2.71%.
With `COc1ccc(Cc2nccc3cc(OC)c(OC)cc23)cc1OC`, the Potency result in assay [1], in assay [2], in [3], in assay [4], in assay [7] and in assay [8] was “inactive” each time. For the same molecule, the Potency entry in [9], in assay [13], in [14] and in [18] was “inactive” in each case. The Potency is 5.35 µM (active) in [6], 4.77 µM (active) in assay [10] and 10.7 µM (active) in assay [11].
Turning to `COc1ccc2c3c1O[C@H]1[C@H](O)CC[C@H]4[C@@H](C2)N(C)CC[C@@]341`, the Potency result in assay [1], in assay [2], in assay [3], in [4], in [5] and in assay [6] was “inactive” each time. The Potency result in assay [7], in [8], in assay [9], in assay [10], in assay [11] and in [13] was “inactive” each time. In addition, the Potency result in [14], in [15], in assay [16] and in [17] was “inactive” throughout. Also, the max response in assay [12] was -1.3%.
As to `Cc1ccc(C)c2ccccc12`, the Potency result in assay [1], in [2], in assay [3], in [4], in [5] and in assay [6] was “inactive” throughout. The Potency result in assay [7], in [8], in assay [10], in [11], in assay [14] and in [15] was “inactive” throughout. In addition, the Potency result in assay [18], in assay [16] and in [17] was “inactive” in each case. In addition, the Potency in assay [9] is 38.9 µM (active). In assay [12], the max response is -14.8%.
`CCC1(CC)C(=O)N=C(O)NC1=O`: the Potency entry in [1], in assay [2], in assay [3], in assay [4], in assay [5] and in assay [6] was “inactive” in each case. Further, the Potency entry in assay [7], in assay [8], in assay [9], in assay [10], in assay [11] and in [13] was “inactive” each time. For the same molecule, the Potency entry in [14], in assay [15], in assay [16] and in assay [17] was “inactive” each time. For the same molecule, the max response in assay [12] is -0.914%.
On to `[Cl-].[Cl-].[Sn+2]`, for which the Potency entry in assay [1], in assay [2], in assay [3], in assay [4], in assay [5] and in assay [7] was “inactive” in each case. Moreover, the Potency entry in [8], in [9], in assay [10], in assay [11], in assay [13] and in [14] was “inactive” throughout. The Potency result in assay [15], in assay [18], in assay [16] and in assay [17] was “inactive” in each case.

For the origin of these results see PubChem BioAssay (Tox21).
